Laboratory results reported in PubChem BioAssay (Tox21).
Inconclusive results are not listed. Activity calls are given as the source filed them. Unless noted, calls follow the shape of the full dose curve.

Test: qHTS assay for small molecule agonists of the antioxidant response element (ARE) signaling pathway (AID 743202; active = well fitted activation curve with a large enough effect in the signal ratio in the repeat runs, not every such curve was filed as active; the % refers to the signal ratio)
Details: HepG2 ARE-bla reporter, beta-lactamase FRET, 16 h; series mostly up to 73.3 µM; activation: at the top concentration
Procedure, shortened: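 Following a 16 h, 37 C exposure of reporter HepG2 cells (ARE-driven beta-lactamase, 2,000 cells/well) to compounds, FRET substrate was applied for 2 h at room temperature and fluorescence intensity recorded.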
% is scaled to controls: 0 for no effect and ±100 for the full control effect.

| SMILES | activation |
| --- | --- |
| Nc1ccc(F)cc1 | 6.75% [at 94.8 µM] (inactive) |
| O=C(O)CCS | -1.82% [at 94.8 µM] (inactive) |
| N[C@@H](Cc1cc(I)c(O)c(I)c1)C(=O)O | 4.67% (inactive) |
| CC(CO)(CO)C(=O)O | 8.12% [at 94.8 µM] (inactive) |
| COC(C)(C)OC | 0.178% (inactive) |
| CC(C)(C)NCC(O)COc1cccc2c1C[C@H](O)[C@H](O)C2 (some centres undefined) | -9.29% (inactive) |
| CC1CCc2nccnc21 (centres undefined) | -1.66% (inactive) |
| COc1ccc(CCN(C)CCCN2CCc3cc(OC)c(OC)cc3CC2=O)cc1OC | 5.57% (inactive) |
| COc1cc(NS(=O)(=O)c2ccc(N)cc2)nc(C)n1 | 8.93% (inactive) |
| CC(C)C(O)C(C)(C)CO (centres undefined) | -3.88% [at 94.8 µM] (inactive) |
| CC(C)OC(=O)c1ccccc1C(=O)OC(C)C | -3.72% (inactive) |
| CCCCCCC(O)CCOC(C)=O (centres undefined) | -2.4% [at 260 µM] (inactive) |
| CCN(Cc1cccc(S(=O)(=O)O)c1)c1ccc(C(=C2C=CC(=[N+](CC)Cc3cccc(S(=O)(=O)O)c3)C=C2)c2ccccc2S(=O)(=O)[O-])cc1 | -2.9% (inactive) |
| Cc1ccc2c(c1)CCCN2 | 4.36% (inactive) |
| CC[C@H]1OC(=O)[C@H](C)[C@@H](O[C@H]2C[C@@](C)(OC)[C@@H](O)[C@H](C)O2)[C@H](C)[C@@H](O[C@@H]2O[C@H](C)C[C@H](N(C)C)[C@H]2O)[C@](C)(O)C[C@@H](C)/C(=N\OCOCCOC)[C@H](C)[C@@H](O)[C@]1(C)O | -6.53% (inactive) |
| CCCCCCCCCCCCCOC(=O)CCSCCC(=O)OCCCCCCCCCCCCC | -2.03% [at 34.3 µM] (inactive) |
| Cc1cc(CCC(=O)OCCOCCOCCOC(=O)CCc2cc(C)c(O)c(C(C)(C)C)c2)cc(C(C)(C)C)c1O | -3.97% (inactive) |
| COC(CC(C)CCCC(C)(C)O)OC (centres undefined) | -3.89% (inactive) |
| CSSc1ccoc1C | -6.22% (inactive) |
| CC(=O)OCC(=O)[C@@]1(OC(C)=O)[C@@H](C)C[C@H]2[C@@H]3C[C@H](F)C4=CC(=O)C=C[C@]4(C)[C@@]3(F)[C@@H](O)C[C@@]21C | -10.8% (inactive) |
| C=C(C)C(=O)OCCC(F)(F)C(F)(F)C(F)(F)C(F)(F)C(F)(F)C(F)(F)F | 8.25% (inactive) |
| CC(C)C1CCC(C(=O)N[C@H](Cc2ccccc2)C(=O)O)CC1 (some centres undefined) | 0.111% (inactive) |

Test: qHTS assay for small molecule agonists of the antioxidant response element (ARE) signaling pathway - cell viability counter screen (AID 743203); also: nearly all actives have a fitted effect of over 55% in size; also: potency is read from the fitted curve at half-maximal effect
Details: ARE-bla HepG2 viability, CellTiter-Glo luminescence, 16 h; series mostly up to 73.3 µM; viability change, negative = cytotoxic: at the top concentration
Procedure, shortened: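 Viability counter screen: stably transfected ARE-bla HepG2 line, 16 hrs compound exposure at 37C/5% CO2, ATP-based CellTiter-Glo luminescence measured in the reporter wells.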

| SMILES | viability change, negative = cytotoxic | Potency |
| --- | --- | --- |
| CCCC(=O)OC(=O)CCC | 23.8% [at 94.8 µM] (inactive) |  |
| Nc1ccc(F)cc1 | -10.5% [at 94.8 µM] (inactive) |  |
| CC(C)CC(O)CC(C)C | 0.0222% (inactive) |  |
| COC(=O)CC(C(C)=O)C(=O)OC (centres undefined) | 4.77% (inactive) |  |
| O=C(O)CCS | 2.64% [at 94.8 µM] (inactive) |  |
| N[C@@H](Cc1cc(I)c(O)c(I)c1)C(=O)O | -1.42% (inactive) |  |
| CC(CO)(CO)C(=O)O | 7.67% [at 94.8 µM] (inactive) |  |
| COC(C)(C)OC | 4.18% (inactive) |  |
| C[C@@H]1[C@H](O)[C@@H](C)/C=C/C=C\C=C\C=C\C=C\C=C\C=C\[C@H](O[C@@H]2O[C@H](C)[C@@H](O)[C@H](N)[C@@H]2O)C[C@@H]2O[C@](O)(C[C@@H](O)C[C@@H](O)[C@H](O)CC[C@@H](O)C[C@@H](O)CC(=O)O[C@H]1C)C[C@H](O)[C@H]2C(=O)O (stereo in doubt) | 5.65% (inactive) |  |
| CCCCCCCCCCCCCOS(=O)(=O)O |  | 61.1 µM (active) |
| CC(C)(C)NCC(O)COc1cccc2c1C[C@H](O)[C@H](O)C2 (some centres undefined) | 0.969% (inactive) |  |
| CC1CCc2nccnc21 (centres undefined) | -9.68% (inactive) |  |
| COc1ccc(CCN(C)CCCN2CCc3cc(OC)c(OC)cc3CC2=O)cc1OC | -2.21% (inactive) |  |
| COc1cc(NS(=O)(=O)c2ccc(N)cc2)nc(C)n1 | 8.09% (inactive) |  |
| CC(C)C(O)C(C)(C)CO (centres undefined) | 0.648% [at 94.8 µM] (inactive) |  |
| COc1ccc(-c2cc(C(F)F)nn2-c2ccc(S(N)(=O)=O)cc2)cc1F | 26.1% (inactive) |  |
| [Cl][Nd]([Cl])[Cl] | 1.16% (inactive) |  |
| CC(C)OC(=O)c1ccccc1C(=O)OC(C)C | 8.24% (inactive) |  |
| CCCCCCC(O)CCOC(C)=O (centres undefined) | 14.3% [at 260 µM] (inactive) |  |

| SMILES | viability change, negative = cytotoxic | Potency |
| --- | --- | --- |
| Cc1cccc2sc(N)nc12 | -2.1% [at 94.8 µM] (inactive) |  |
| CCO[Si](C)(CCCOCC1CO1)OCC (centres undefined) | 13.7% (inactive) |  |
| Cc1ccc2c(c1)CCCN2 | 5.61% (inactive) |  |
| CC[C@H]1OC(=O)[C@H](C)[C@@H](O[C@H]2C[C@@](C)(OC)[C@@H](O)[C@H](C)O2)[C@H](C)[C@@H](O[C@@H]2O[C@H](C)C[C@H](N(C)C)[C@H]2O)[C@](C)(O)C[C@@H](C)/C(=N\OCOCCOC)[C@H](C)[C@@H](O)[C@]1(C)O | -24.1% (inactive) |  |
| Cc1c[nH]c2ccccc12 | 2.59% (inactive) |  |
| CCCCCCCCCCCCCOC(=O)CCSCCC(=O)OCCCCCCCCCCCCC | -19% [at 34.3 µM] (inactive) |  |
| Cc1cc(CCC(=O)OCCOCCOCCOC(=O)CCc2cc(C)c(O)c(C(C)(C)C)c2)cc(C(C)(C)C)c1O | 1.53% (inactive) |  |
| COC(CC(C)CCCC(C)(C)O)OC (centres undefined) | 7.84% (inactive) |  |
| CCSC(=O)N(CC)CC | -12% (inactive) |  |
| O=C(O)/C=C/c1ccc(O)c(O)c1 | -10% [at 94.8 µM] (inactive) |  |
| CSSc1ccoc1C | -16.4% (inactive) |  |
| CC(=O)OCC(=O)[C@@]1(OC(C)=O)[C@@H](C)C[C@H]2[C@@H]3C[C@H](F)C4=CC(=O)C=C[C@]4(C)[C@@]3(F)[C@@H](O)C[C@@]21C | -8% (inactive) |  |
| COc1cc(OC)c2ccc(=O)oc2c1 | -0.677% (inactive) |  |
| NC(=O)c1ccccc1[N+](=O)[O-] | 6.97% [at 94.8 µM] (inactive) |  |
| C=C(C)C(=O)OCCC(F)(F)C(F)(F)C(F)(F)C(F)(F)C(F)(F)C(F)(F)F | -0.226% (inactive) |  |
| CC(C)C1CCC(C(=O)N[C@H](Cc2ccccc2)C(=O)O)CC1 (some centres undefined) | 0.219% (inactive) |  |
| CC(=O)Oc1cccc(O)c1 | -3.04% (inactive) |  |
| CC[C@H]1OC(=O)[C@H](C)[C@@H](O[C@H]2C[C@@](C)(OC)[C@@H](O)[C@H](C)O2)[C@H](C)[C@@H](O[C@@H]2O[C@H](C)C[C@H](N(C)C)[C@H]2O)[C@](C)(O)C[C@@H](C)CN(C)[C@H](C)[C@@H](O)[C@]1(C)O | -5.21% (inactive) |  |
